In PubChem BioAssay AID1159580 (chemical genetic matrix, 2015):
About 2,000 (36%) of roughly 5,500 compounds were called active. Another 18% or so got no clear call; they are omitted. Cut-off read from the data, not from the text of the source: active = normalized growth mostly below about 0.91 (no sharp cut-off); inconclusive = no clear call, values can overlap the other calls; inactive = mostly above about 0.92. Some of the results follow.

Assay: chemical genetic growth profiling, strain panel (AID 1159580);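 note: tested at 20 µM; growth read once vehicle control cultures reached saturation at 30 °C; 1 = growth at the plate median or of vehicle wells; lower values mean less growth of the strain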
Details: S. cerevisiae deletion strains, growth OD

Measured: normalized growth

CC(=O)O.CC(=O)O.[Cd]
inactive: locus YJL129C, strain trk1, hits give low values 1.1
active: locus YAL013W, strain DEP1, hits give low values 0.225 | locus YAL021C, strain ccr4, hits give low values 0.629 | locus YAL026C, strain drs2, hits give low values 0.436 | locus YAL030W, strain snc1, hits give low values 0.77 | locus YBL061C, strain skt5, hits give low values 0.771 | locus YBR009C, strain hhf1, hits give low values 0.606 | locus YBR021W, strain FUR4, hits give low values 0.106 | locus YBR023C, strain chs3, hits give low values 0.743 | locus YBR171W, strain sec66, hits give low values 0.786 | locus YBR229C, strain ROT2, hits give low values 0.747 | locus YBR231C, strain swc5, hits give low values 0.666 | locus YBR279W, strain paf1, hits give low values 0.635 | locus YCL011C, strain gbp2, hits give low values 0.632 | locus YCL016C, strain dcc1, hits give low values 0.754 | locus YCL029C, strain bik1, hits give low values 0.313 | locus YCL061C, strain MRC1, hits give low values 0.783 | locus YCL069W, strain vba3, hits give low values 0.762 | locus YCR088W, strain abp1, hits give low values 0.654 | locus YDL005C, strain med2, hits give low values 0.513 | locus YDL035C, strain GPR1, hits give low values 0.243 | locus YDL040C, strain nat1, hits give low values 0.589 | locus YDL074C, strain BRE1, hits give low values 0.25 | locus YDL101C, strain DUN1, hits give low values 0.177 | locus YDL134C, strain PPH21, hits give low values 0.467 | locus YDL185W, strain tfp1, hits give low values 0.482 | locus YDL192W, strain arf1, hits give low values 0.144 | locus YDR001C, strain nth1, hits give low values 0.845 | locus YDR069C, strain doa4, hits give low values 0.107 | locus YDR101C, strain arx1, hits give low values 0.319 | locus YDR137W, strain rgp1, hits give low values 0.375 | locus YDR150W, strain NUM1, hits give low values 0.175 | locus YDR159W, strain sac3, hits give low values 0.828 | locus YDR162C, strain NBP2, hits give low values 0.111 | locus YDR195W, strain ref2 0.512 | locus YDR297W, strain sur2, hits give low values 0.727 | locus YDR318W, strain mcm21, hits give low values 0.264 | locus YDR334W, strain swr1, hits give low values 0.532 | locus YDR335W, strain msn5, hits give low values 0.782 | locus YDR388W, hits give low values 0.0738 | locus YDR392W, strain spt3, hits give low values 0.299 | locus YDR502C, strain sam2, hits give low values 0.464 | locus YEL003W, strain gim4, hits give low values 0.681 | locus YEL037C, strain rad23, hits give low values 0.786 | locus YEL061C, strain CIN8 (second series), hits give low values 0.866 | locus YEL061C, strain CIN8, hits give low values 0.342 | locus YER015W, strain faa2, hits give low values 0.632 | locus YER016W, strain bim1, hits give low values 0.702 | locus YER110C, hits give low values 0.499 | locus YER111C, strain swi4, hits give low values 0.872 | locus YER155C, strain BEM2 (second series), hits give low values 0.446 | locus YER155C, strain BEM2, hits give low values 0.519 | locus YER167W, strain BCK2, hits give low values 0.269 | locus YFR010W, strain ubp6, hits give low values 0.356 | locus YGL078C, strain dbp3, hits give low values 0.466 | locus YGL086W, strain mad1, hits give low values 0.256 | locus YGL167C, strain pmr1, hits give low values 0.493 | locus YGL173C, strain kem1, hits give low values 0.68 | locus YGL227W, strain vid30, hits give low values 0.901 | locus YGL240W, strain doc1, hits give low values 0.711 | locus YGL248W, strain PDE1, hits give low values 0.356 | locus YGL253W, strain hxk2, hits give low values 0.825 | locus YGR078C, strain PAC10, hits give low values 0.721 | locus YGR135W, strain pre9, hits give low values 0.565 | locus YGR229C, strain SMI1, hits give low values 0.11 | locus YGR252W, strain gcn5, hits give low values 0.253 | locus YHR013C, strain ard1, hits give low values 0.303 | locus YHR027C, strain rpn1, hits give low values 0.58 | locus YHR030C, strain SLT2, hits give low values 0.508 | locus YHR079C, strain IRE1 (second series), hits give low values 0.196 | locus YHR094C, strain hxt1, hits give low values 0.529 | locus YHR129C, strain ARP1, hits give low values 0.563 | locus YHR142W, strain chs7, hits give low values 0.761 | locus YHR200W, strain rpn10, hits give low values 0.513 | locus YIL066C, strain RNR3, hits give low values 0.27 | locus YIL073C, strain SPO22, hits give low values 0.134 | locus YIL125W, strain kgd1, hits give low values 0.356 | locus YIR030C, strain dcg1, hits give low values 0.383 | locus YJL092W, strain hpr5, hits give low values 0.744 | locus YJL095W, strain BCK1 (second series), hits give low values 0.669 | locus YJL095W, strain BCK1, hits give low values 0.266 | locus YJL115W, strain asf1, hits give low values 0.858 | locus YJL134W, strain LCB3, hits give low values 0.643 | locus YJL154C, strain vps35, hits give low values 0.485 | locus YJL164C, strain tpk1, hits give low values 0.684 | locus YJL166W, strain qcr8, hits give low values 0.59 | locus YJL168C, strain set2, hits give low values 0.4 | locus YJL187C, strain SWE1 (second series), hits give low values 0.326 | locus YJL187C, strain SWE1, hits give low values 0.771
